Several values for one entry are separate records, joined by “and”; a condition that tells them apart may be missing. Identical values can stand only once. Among all 5,500 compounds or so, about 2,000 (36%) were called active. About 18% were inconclusive and are not listed. Cut-off read from the data, not from the text of the source: active = normalized growth mostly below about 0.91 (no sharp cut-off); inconclusive = no clear call, values can overlap the other calls; inactive = mostly above about 0.92. This is one part of the list. Some structures have more than one record in an assay (separate samples or runs), and their calls can disagree.
Test: chemical genetic growth profiling, strain panel (AID 1159580);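 note: tested at 20 µM; growth read once vehicle control cultures reached saturation at 30 °C; 1 = growth at the plate median or of vehicle wells; lower values mean less growth of the strain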
Details: growth OD

Measured: normalized growth

CCn1cc(C(=O)O)c(=O)c2ccc(C)nc21
inactive: S. cerevisiae deletion strains, locus YKL009W, strain mrt4, stronger effect = lower value 0.91 | S. cerevisiae deletion strains, locus YKL068W, stronger effect = lower value 0.942 | S. cerevisiae deletion strains, locus YKL085W, strain MDH1 (second series), stronger effect = lower value 0.938 | S. cerevisiae deletion strains, locus YKL085W, strain MDH1, stronger effect = lower value 0.938 | S. cerevisiae deletion strains, locus YKL160W, strain elf1, stronger effect = lower value 0.976 | S. cerevisiae deletion strains, locus YKL190W, strain CNB1, stronger effect = lower value 0.933 | S. cerevisiae deletion strains, locus YKR026C, strain gcn3, stronger effect = lower value 0.965 | S. cerevisiae deletion strains, locus YLL001W, strain dnm1, stronger effect = lower value 0.946 | S. cerevisiae deletion strains, locus YLL026W, stronger effect = lower value 0.94 | S. cerevisiae deletion strains, locus YLL041C, strain sdh2, stronger effect = lower value 0.931 | S. cerevisiae deletion strains, locus YLR027C, strain aat2, stronger effect = lower value 0.942 | S. cerevisiae deletion strains, locus YLR058C, strain SHM2, stronger effect = lower value 0.921 | S. cerevisiae deletion strains, locus YLR102C, strain apc9, stronger effect = lower value 0.933 | S. cerevisiae deletion strains, locus YLR113W, strain HOG1, stronger effect = lower value 0.94 | S. cerevisiae deletion strains, locus YLR221C, strain rsa3, stronger effect = lower value 0.943 | S. cerevisiae deletion strains, locus YLR258W, strain gsy2, stronger effect = lower value 0.939 | S. cerevisiae deletion strains, locus YLR320W, strain mms22, stronger effect = lower value 0.976 | S. cerevisiae deletion strains, locus YLR330W, strain CHS5, stronger effect = lower value 0.949 | S. cerevisiae deletion strains, locus YLR342W, strain FKS1 (second series), stronger effect = lower value 0.958 | S. cerevisiae deletion strains, locus YLR342W, strain FKS1, stronger effect = lower value 0.912 | S. cerevisiae deletion strains, locus YLR357W, strain rsc2, stronger effect = lower value 1.09 | S. cerevisiae deletion strains, locus YLR370C, strain arc18, stronger effect = lower value 0.943 | S. cerevisiae deletion strains, locus YLR371W, strain rom2, stronger effect = lower value 0.941 | S. cerevisiae deletion strains, locus YLR384C, strain iki3, stronger effect = lower value 0.926 | S. cerevisiae deletion strains, locus YLR418C, strain cdc73, stronger effect = lower value 0.852 | S. cerevisiae deletion strains, locus YML120C, strain ndi1, stronger effect = lower value 0.954 | S. cerevisiae deletion strains, locus YMR058W, strain fet3, stronger effect = lower value 0.943 | S. cerevisiae deletion strains, locus YMR078C, strain ctf18, stronger effect = lower value 0.927 | S. cerevisiae deletion strains, locus YMR125W, strain sto1, stronger effect = lower value 1.02 | S. cerevisiae deletion strains, locus YMR129W, stronger effect = lower value 0.941 | S. cerevisiae deletion strains, locus YMR205C, strain PFK2, stronger effect = lower value 0.986 | S. cerevisiae deletion strains, locus YMR223W, strain ubp8, stronger effect = lower value 0.947 | S. cerevisiae deletion strains, locus YMR263W, strain SAP30, stronger effect = lower value 0.97 | S. cerevisiae deletion strains, locus YMR307W, strain GAS1, stronger effect = lower value 0.756 | S. cerevisiae deletion strains, locus YNL067W, strain RPL9B, stronger effect = lower value 0.949 | S. cerevisiae deletion strains, locus YNL071W, strain lat1, stronger effect = lower value 0.925 | S. cerevisiae deletion strains, locus YNL128W, strain TEP1, stronger effect = lower value 0.941 | S. cerevisiae deletion strains, locus YNL153C, strain GIM3, stronger effect = lower value 0.971 and 1.01 | S. cerevisiae deletion strains, locus YNL175C, strain NOP13, stronger effect = lower value 0.944 | S. cerevisiae deletion strains, locus YNL183C, strain NPR1, stronger effect = lower value 0.911 | S. cerevisiae deletion strains, locus YNL197C, strain WHI3, stronger effect = lower value 0.939 | S. cerevisiae deletion strains, locus YNL209W, strain ssb2, stronger effect = lower value 0.929 | S. cerevisiae deletion strains, locus YNL224C, strain SQS1, stronger effect = lower value 0.944 | S. cerevisiae deletion strains, locus YNL233W, strain BNI4, stronger effect = lower value 0.994 | S. cerevisiae deletion strains, locus YNL248C, strain rpa49, stronger effect = lower value 0.984 | S. cerevisiae deletion strains, locus YNL250W, strain rad50, stronger effect = lower value 0.939 | S. cerevisiae deletion strains, locus YNL307C, strain MCK1, stronger effect = lower value 0.955 | S. cerevisiae deletion strains, locus YNL322C, strain KRE1 (second series), stronger effect = lower value 0.983 | S. cerevisiae deletion strains, locus YNL322C, strain KRE1, stronger effect = lower value 0.933 and 0.965 | S. cerevisiae deletion strains, locus YNR049C, strain mso1, stronger effect = lower value 0.937 | S. cerevisiae deletion strains, locus YOL006C, strain TOP1, stronger effect = lower value 1.04 | S. cerevisiae deletion strains, locus YOL012C, strain htz1 0.496 | S. cerevisiae deletion strains, locus YOR061W, strain CKA2, stronger effect = lower value 0.898 | S. cerevisiae deletion strains, locus YOR070C, strain gyp1, stronger effect = lower value 0.935 | S. cerevisiae deletion strains, locus YOR080W, strain dia2, stronger effect = lower value 0.927 | S. cerevisiae deletion strains, locus YOR083W, strain WHI5 (second series), stronger effect = lower value 0.968 | S. cerevisiae deletion strains, locus YOR083W, strain WHI5, stronger effect = lower value 0.935 | S. cerevisiae deletion strains, locus YOR106W, strain vam3, stronger effect = lower value 0.964 | S. cerevisiae deletion strains, locus YOR136W, strain idh2, stronger effect = lower value 0.969 | S. cerevisiae deletion strains, locus YOR184W, strain ser1, stronger effect = lower value 0.882 | S. cerevisiae deletion strains, locus YOR231W, strain MKK1, stronger effect = lower value 0.888 | S. cerevisiae deletion strains, locus YOR265W, strain rbl2, stronger effect = lower value 0.93 | S. cerevisiae deletion strains, locus YOR270C, strain vph1, stronger effect = lower value 1.08 | S. cerevisiae deletion strains, locus YOR290C, strain snf2, stronger effect = lower value 0.962 | S. cerevisiae deletion strains, locus YOR316C, strain cot1, stronger effect = lower value 0.926 | S. cerevisiae deletion strains, locus YPL055C, strain LGE1, stronger effect = lower value 1.05 and 1.03 | S. cerevisiae deletion strains, locus YPL078C, strain atp4, stronger effect = lower value 0.927 | S. cerevisiae deletion strains, locus YPL106C, strain sse1, stronger effect = lower value 1.06 | S. cerevisiae deletion strains, locus YPL240C, strain hsp82, stronger effect = lower value 0.931 | S. cerevisiae deletion strains, locus YPL256C, strain CLN2, stronger effect = lower value 0.993 | S. cerevisiae deletion strains, locus YPR141C, strain kar3, stronger effect = lower value 0.954 | S. cerevisiae deletion strains, locus YPR167C, strain met16, stronger effect = lower value 0.929 | S. cerevisiae deletion strains, strain wtn01, stronger effect = lower value 0.915 | S. cerevisiae strains, strain wild type, stronger effect = lower value 0.932
0.945 (inactive) and 0.927 (active): S. cerevisiae deletion strains, locus YPL241C, strain CIN2, stronger effect = lower value
active: S. cerevisiae deletion strains, locus YKR001C, strain vps1, stronger effect = lower value 0.812 | S. cerevisiae deletion strains, locus YKR091W, strain srl3, stronger effect = lower value 0.926 | S. cerevisiae deletion strains, locus YLR039C, strain RIC1, stronger effect = lower value 0.447 | S. cerevisiae deletion strains, locus YLR262C, strain YPT6 (second series), stronger effect = lower value 0.297 | S. cerevisiae deletion strains, locus YLR262C, strain YPT6, stronger effect = lower value 0.406 | S. cerevisiae deletion strains, locus YLR268W, strain sec22, stronger effect = lower value 0.868 | S. cerevisiae deletion strains, locus YML016C, strain PPZ1, stronger effect = lower value 0.887 | S. cerevisiae deletion strains, locus YML032C, strain rad52, stronger effect = lower value 0.883 | S. cerevisiae deletion strains, locus YML124C, strain tub3, stronger effect = lower value 0.916 | S. cerevisiae deletion strains, locus YMR231W, strain pep5, stronger effect = lower value 0.891 | S. cerevisiae deletion strains, locus YNL271C, strain bni1, stronger effect = lower value 0.864 | S. cerevisiae deletion strains, locus YNL298W, strain CLA4, stronger effect = lower value 0.871 | S. cerevisiae deletion strains, locus YNR052C, strain pop2, stronger effect = lower value 0.803 | S. cerevisiae deletion strains, locus YOL147C, strain pex11, stronger effect = lower value 0.926 | S. cerevisiae deletion strains, locus YOR001W, strain rrp6, stronger effect = lower value 0.828 | S. cerevisiae deletion strains, locus YOR069W, strain VPS5, stronger effect = lower value 0.918 | S. cerevisiae deletion strains, locus YOR144C, strain elg1, stronger effect = lower value 0.914 | S. cerevisiae deletion strains, locus YPL051W, strain arl3, stronger effect = lower value 0.903 | S. cerevisiae deletion strains, locus YPR119W, strain clb2, stronger effect = lower value 0.918 | S. cerevisiae deletion strains, locus YPR163C, strain tif3, stronger effect = lower value 0.882
